Results taken from PubChem BioAssay (NCATS).
Inconclusive results are not listed. Calls of active or inactive are those of the source. Calls follow the shape of the dose curve; as a rule, active = well fitted curve in either direction with a large enough effect (not every such curve was filed as active); inconclusive = small, poorly fitted or top-dose-only effect, or another doubt; inactive = flat fitted curve, though single readings scatter.

Experiment: AP1 Signaling Pathway (AID 357);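 also: ME-180 reporter cells stimulated with EGF at its EC50 level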
Conditions: ME-180 AP-1-bla reporter, EGF-induced, beta-lactamase ratio, 5 h; at 7.69 µM (top of the series) unless noted
Source text: NCGC Assay Overview: Activator protein-1 (AP-1), a transcription factor, plays an important role in tumor genesis by regulating genes involved in cell proliferation, differentiation, apoptosis, and angiogenesis. AP-1 activity is induced by a complex network of signaling pathways that involves extracellular signals, such as growth factors. The AP-1 protein complex formed from c-Fos and c-Jun binding to the AP-1 response element results in transcriptional activation of genes containing such elements within their promoter. Low molecular weight molecules have been discovered and developed to modulate various components of these signaling pathways, for example, MAP kinase inhibitors. However, many points of pathway modulation remain untested due to the lack of chemical probes making this signaling locus of general interest. Using a beta-lactamase reporter-gene under control of the AP-1 response element, a cell-based assay [CellSensor(TM) AP-1-bla ME-180 developed by Invitrogen Corp.] was used to measure EGF-induced signaling. Library compounds were measured for their ability to modulate positively or negatively the action of EC50 EGF on reporter gene activity. Compounds were screened in a titration series in 1536-well format. Positive and negative modulators were identified based on the AC50 values derived from the screening data.
NCGC Assay Protocol Summary: 2500 cells/5uL in Opti-MEM medium containing 0.5% dialyzed FBS, 0.1 mM NEAA, 1 mM sodium pyruvate and 10 mM HEPES was dispensed into 1536-well plates and cells were cultured at 37 degrees Celsius overnight. […] After centrifugation at 1000 rpm for 2 seconds the plates were incubated at 37 degrees Celsius for 5 hours. 1 uL of CCF4-dye mixture was added to each well. After incubated at room temperature for 2.5 hours the plates were measured on an EnVision plate reader at Excitation 405nm, Emission1=460nm and Emission 2=530nm. The %Activity was determined from the ratio of 460nm/530nm.
% is scaled to controls: 0 for no effect and ±100 for the full control effect.

| SMILES | activity change, negative = inhibition |
| --- | --- |
| NC(=NCCC[C@H](N)C(=O)O)NO | -0.154% [at 38 µM] (inactive) |
| CS(=O)(=O)N1CCC2(CCN(C(c3ccccc3)c3ccccc3)CC2)CC1 | -4.08% (inactive) |
| Cc1noc(C)c1C(=O)N1CCC[C@@]2(CCN(C(=O)NC(C)C)C2)C1 | -0.0457% (inactive) |
| O=C(c1ccco1)N1CCC[C@@]2(CCN(Cc3nccs3)C2)C1 | 1.19% (inactive) |
| Cc1noc(C)c1-c1cc(N2CCN(C)CC2)ncn1 | 4.49% (inactive) |
| c1cncc(CNc2ncncc2-c2cccnc2)c1 | 3.11% (inactive) |
| CCSC(N)=Nc1ccc(C(F)(F)F)cc1 | -5.3% [at 38 µM] (inactive) |
| COC(=O)N1CCC2(CCN(C(=O)Nc3ccccc3)CC2)CC1 | -4.41% (inactive) |
| O=C(Nc1cccc(F)c1)N1CC[C@@]2(CCCNC2)C1 | 2.44% (inactive) |
| CCNc1ncc2nc(-c3cc(F)cc(F)c3)c(=O)n(C[C@H]3CCCO3)c2n1 | 7.28% (inactive) |
| COCC(=O)N1CCC2(CCCN(C(=O)Nc3ccc(OC)cc3)C2)CC1 | -3.98% (inactive) |
| CC(=O)NCCNc1ncnc2ccc(-c3c(C)noc3C)cc12 | 12.8% (inactive) |
| Cc1nc2cnc(N3CCOCC3)nc2n(C[C@H]2CCCO2)c1=O | -13.4% (inactive) |
| COc1ccccc1CN1CC[C@@]2(CCCN(C(=O)c3cccn3C)C2)C1 | -17% (inactive) |
| COCCNc1cc(-c2ccccc2C(F)(F)F)ncn1 | 1.05% (inactive) |
| CCNc1ncc2nc(C)c(=O)n(C3CC3)c2n1 | -8.59% (inactive) |
| COc1ccc(-c2nc3cnc(Nc4cccc(OC)c4)nc3n(C[C@H]3CCCO3)c2=O)cc1 | -24.6% (inactive) |
| CC(=O)NCCNc1ccnc(-c2ccccc2C(F)(F)F)n1 | 0.161% (inactive) |
| CN(C)c1ccnc(-c2ccccc2C(F)(F)F)n1 | 24.2% (inactive) |

| SMILES | activity change, negative = inhibition |
| --- | --- |
| Cc1ccccc1-c1nc(N2CCN(C)CC2)c2ccccc2n1 | 5.49% (inactive) |
| CN(C)Cc1ccccc1-c1cc(NC2CC2)ncn1 | -5.78% (inactive) |
| COC(=O)c1c(-c2cc(OC)c(OC)c(OC)c2)c2ccc(OCc3ccccn3)cc2c(=O)n1-c1ccc(N)cc1 | -16.9% [at 38 µM] (inactive) |
| Cc1nc2cnc(N3CCN(C)CC3)nc2n(C)c1=O | 2.98% (inactive) |
| COc1cccc(-c2ccc3ncnc(N(C)Cc4ccco4)c3c2)c1 | -18.7% (inactive) |
| COc1ccc(C(=O)N2CCC3(CC2)CN(c2ccncc2)C3)cc1 | 4.67% (inactive) |
| CS(=O)(=O)N1CCC[C@@]2(CCN(C(=O)Nc3ccccc3)C2)C1 | -1.88% (inactive) |
| COc1ccccc1-c1ccc2ncnc(NC3CCNCC3)c2c1 | 2.47% (inactive) |
| O=C(c1ccco1)N1CCC2(CC1)CN(C(c1ccccc1)c1ccccc1)C2 | -3.72% (inactive) |
| Cn1cc(-c2nc3cncnc3n(-c3ccccc3)c2=O)c2ccccc21 | -24% (inactive) |
| COc1cccc(-c2nc(N3CCN(C)CC3)c3ccccc3n2)c1 | 11.5% (inactive) |
| O=C(c1cccc(F)c1)N1CCC2(CCCN(c3ncccn3)C2)CC1 | 4.38% (inactive) |
| CC(=O)N1CCC2(CC1)CN(c1ccncc1)C2 | -4.3% (inactive) |
| O=C(c1ccco1)N1CCC2(CC1)CN(c1ccccc1)C2 | -1.6% (inactive) |
| Cc1cnc(CNc2ncncc2-c2cccc(C#N)c2)cn1 | 15% (inactive) |
| Cc1cccc(CNc2nc(-c3ccc4c(c3)OCO4)nc3ccccc23)c1 | -27.3% (inactive) |
| Cc1noc(C)c1-c1cc(NCc2ccccc2)ncn1 | -3.94% (inactive) |
| COc1ccccc1CNc1ncncc1-c1cccc(C#N)c1 | -6.51% (inactive) |
| CN(C)C(=O)c1ccc(-c2cc(NCc3cccnc3)ncn2)cc1 | 11.8% (inactive) |

Same assay, conditions: ME-180 AP-1-bla reporter, EGF-induced, beta-lactamase ratio, 5 h; at 17.2 µM (top of the series)

| SMILES | activity change, negative = inhibition |
| --- | --- |
| NCCC(=O)NCCc1cnc[nH]1 | -8.55% (inactive) |

Same assay, conditions: ME-180 (cervical carcinoma) AP-1-bla reporter, EGF-induced, beta-lactamase ratio, 5 h; at 38 µM (top of the series)

| SMILES | activity change, negative = inhibition |
| --- | --- |
| NCCC(=O)NCCc1cnc[nH]1 | 7.43% (inactive) |
